Data on 11 compounds can be found in paper PMC5540273 (PLoS ONE, 2017).

Some test systems named below: PKMYT1; PKN1; PKN2; PLK1; PLK2; PLK3; PLK4; PRKCD; PRKCE; PRKCH; PRKCI; PRKCQ; PRKD1; PRKD2; PRKD3; PRKG1; PRKG2; PRKX; PRP4.
Details in all cases: concentration: 1 μM, replicates: in singlicate; n = 1
The subject of a further assay is T1, PRKR.
T1 construct: gene EIF2AK2
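Note: KINOMEscan kinase panel screen.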

Consider `O=c1cc(N2CCOCC2)nc2n(Cc3cccc(F)c3)ccn12` [GSK2297430], for which the “%Inh” value in the assay on PKMYT1 is 0%; in the assay with PKN1 it was 20%; with PKN2, 0%; in the assay on PLK1, 1%; in the assay on PLK2, 0%; with PLK3, 0%. Further, the “%Inh” value in the assay on PLK4 is reported as 0%; with PRKCD, 2%; in the assay with PRKCE, 3%; in the assay with PRKCH, 31%; in the assay on PRKCI, 0%; with PRKCQ, 11%. For the same compound, the “%Inh” value turned out to be 6% in the assay on PRKD1; 0% in the assay with PRKD2; 0% in the assay with PRKD3; 10% with PRKG1; 0% in the assay on PRKG2; 0% in the assay on PRKR. In addition, the “%Inh” value in the assay on PRKX is 2%; in the assay on PRP4, 0%.

Take `c1ccc(-c2cc(-c3c[nH]nc3-c3ccccn3)ccn2)cc1` [GW576604]: the “%Inh” value is given as 3% in the assay on PKMYT1; 9% with PKN1; 0% in the assay on PKN2; 0% with PLK1; 0% in the assay on PLK2; 0% in the assay with PLK3. Besides, the “%Inh” value is on record as 0% in the assay on PLK4; 0% with PRKCD; 0% in the assay on PRKCE; 0% in the assay with PRKCH; 23% in the assay on PRKCI; 0% in the assay with PRKCQ. Besides, the “%Inh” value worked out at 67% with PRKD1; 49% with PRKD2; 50% in the assay on PRKD3; 0% in the assay with PRKG1; 0% in the assay on PRKG2; 3% in the assay on PRKR. Further, the “%Inh” value is 0% in the assay on PRKX and 22% in the assay on PRP4.

With `N#Cc1c(N2CCOCC2)sc(-c2ccn[nH]2)c1-c1ccc(Cl)cc1`, the “%Inh” value was 10% in the assay with PKMYT1; 17% with PKN1; 0% with PKN2; 24% in the assay with PLK1; 20% in the assay on PLK2; 15% with PLK3. In addition, the “%Inh” value with PLK4 is on record as 19%; in the assay with PRKCD, 0%; in the assay on PRKCE, 0%; with PRKCH, 2%; in the assay on PRKCI, 1%; in the assay with PRKCQ, 11%. In addition, the “%Inh” value is on record as 0% in the assay on PRKD1; 0% in the assay with PRKD2; 16% in the assay on PRKD3; 0% with PRKG1; 8% with PRKG2; 0% in the assay on PRKR. For the same compound, the “%Inh” value in the assay with PRKX was 12%; in the assay on PRP4 it was 56%.

In the case of `CSc1ccc(-c2cc3ncnc(SCC(=O)O)c3s2)cc1`, the “%Inh” value with PKMYT1 was 10%; in the assay on PKN1 it was 8%; with PKN2, 0%; in the assay on PLK1, 0%; in the assay on PLK2, 0%; in the assay on PLK3 it was 0%. Moreover, the “%Inh” value in the assay with PLK4 was found to be 11%; with PRKCD, 17%; in the assay with PRKCE, 26%; with PRKCH it was 2%; in the assay with PRKCI, 0%; in the assay with PRKCQ it was 0%. The “%Inh” value is 18% with PRKD1; 0% in the assay with PRKD2; 9% with PRKD3; 0% in the assay on PRKG1; 0% with PRKG2; 0% in the assay with PRKR. For the same compound, the “%Inh” value with PRKX and in the assay with PRP4 was 0% throughout.

For the compound `COCCNC(=O)c1ccc(-c2cc(C(=O)NC3CC3)cc(F)c2C)cc1` [GW868318], the “%Inh” value in the assay on PKMYT1 was determined as 10%; with PKN1, 0%; in the assay on PKN2 it was 20%; with PLK1, 66%; in the assay with PLK2, 46%; in the assay with PLK3, 33%. In addition, the “%Inh” value amounted to 34% in the assay on PLK4; 15% with PRKCD; 36% in the assay with PRKCE; 0% in the assay with PRKCH; 9% with PRKCI; 2% in the assay on PRKCQ. Further, the “%Inh” value came out at 2% in the assay with PRKD1; 0% in the assay on PRKD2; 0% in the assay on PRKD3; 7% in the assay with PRKG1; 27% with PRKG2; 4% in the assay on PRKR. The “%Inh” value in the assay with PRKX and in the assay with PRP4 was 0% throughout.

For `O=C1Cc2cc(Nc3nc(NCc4cccc(S(=O)(=O)C(F)(F)F)c4)ncc3C(F)(F)F)ccc2N1`, the “%Inh” value in the assay with PKMYT1 came out at 17%; in the assay on PKN1 it was 0%; in the assay on PKN2, 0%; with PLK1, 0%; with PLK2 it was 5%; in the assay with PLK3 it was 1%. Further, the “%Inh” value with PLK4 was 4%; in the assay with PRKCD it was 17%; in the assay with PRKCE, 23%; in the assay on PRKCH, 0%; in the assay on PRKCI it was 0%; in the assay with PRKCQ, 4%. Also, the “%Inh” value is given as 16% in the assay with PRKD1; 0% in the assay with PRKD2; 26% with PRKD3; 0% with PRKG1; 1% with PRKG2; 0% with PRKR. Besides, the “%Inh” value in the assay with PRKX is recorded as 0%; in the assay with PRP4, 10%.

`CCc1ccnc(/C=C/c2n[nH]c3cc(Sc4ccccc4C(=O)NC)ccc23)c1`: the “%Inh” value is 0% with PKMYT1; 9% in the assay with PKN1; 0% in the assay on PKN2; 0% with PLK1; 0% with PLK2; 0% in the assay with PLK3. The “%Inh” value with PLK4 stood at 83%; with PRKCD it was 9%; with PRKCE, 12%; with PRKCH, 0%; in the assay with PRKCI, 1%; in the assay on PRKCQ, 0%. The “%Inh” value in the assay on PRKD1 came to 0%; with PRKD2 it was 15%; in the assay on PRKD3, 0%; in the assay with PRKG1, 0%; in the assay on PRKG2, 0%; in the assay on PRKR, 0%. In addition, the “%Inh” value in the assay on PRKX is 29%; in the assay with PRP4 it was 0%.

Turning to `O=C(c1ccc(-c2cc(-c3c[nH]nc3-c3ccccn3)ccn2)cc1)N1CCOCC1` [GW812171], the “%Inh” value with PKMYT1 is given as 6%; with PKN1, 0%; in the assay with PKN2 it was 0%; in the assay on PLK1 it was 0%; in the assay on PLK2 it was 14%; in the assay on PLK3, 28%. Further, the “%Inh” value with PLK4 was 0%; in the assay with PRKCD it was 12%; in the assay on PRKCE, 14%; in the assay with PRKCH it was 0%; with PRKCI it was 15%; in the assay with PRKCQ, 0%. Also, the “%Inh” value in the assay on PRKD1 came to 0%; in the assay with PRKD2, 17%; in the assay on PRKD3 it was 0%; with PRKG1 it was 10%; with PRKG2 it was 0%; with PRKR it was 20%. Besides, the “%Inh” value in the assay with PRKX and with PRP4 was 0% each time.

Regarding `NS(=O)(=O)CCc1cccc(Nc2nccc(-c3c(-c4cccc(NC(=O)c5c(F)cccc5F)c4)nn4ccccc34)n2)c1` [GSK336735], the “%Inh” value with PKMYT1 worked out at 0%; in the assay with PKN1 it was 0%; with PKN2, 0%; with PLK1, 0%; with PLK2 it was 25%; in the assay with PLK3 it was 48%. The “%Inh” value in the assay with PLK4 was 12%; in the assay with PRKCD, 40%; in the assay on PRKCE, 0%; with PRKCH, 32%; in the assay with PRKCI, 11%; with PRKCQ, 55%. Besides, the “%Inh” value in the assay on PRKD1 was 40%; in the assay with PRKD2, 12%; with PRKD3, 56%; in the assay with PRKG1 it was 2%; in the assay on PRKG2, 0%; with PRKR, 0%. For the same compound, the entries for the “%Inh” value in the assay on PRKX and in the assay on PRP4 were 13% and 18%, respectively.

Regarding `O=c1cc(N2CCOCC2)nc2n(Cc3cccc(Cl)c3Cl)c(C3CC3)nn12` [GSK2358994], the “%Inh” value is on record as 0% in the assay with PKMYT1; 2% in the assay on PKN1; 0% in the assay on PKN2; 0% with PLK1; 0% in the assay on PLK2; 16% in the assay with PLK3. The “%Inh” value was 9% in the assay with PLK4; 0% in the assay with PRKCD; 33% in the assay with PRKCE; 0% with PRKCH; 4% in the assay with PRKCI; 0% in the assay on PRKCQ. Moreover, the “%Inh” value in the assay with PRKD1 was determined as 13%; in the assay with PRKD2, 0%; with PRKD3, 17%; in the assay with PRKG1, 14%; in the assay on PRKG2 it was 0%; in the assay on PRKR, 0%. Moreover, the “%Inh” value with PRKX and with PRP4 was 0% in each case.

As to `COC(=O)Nc1nc2cc(Oc3ccc(NC(=O)Nc4cc(F)ccc4F)cc3)ccc2[nH]1.Cl` [GW701424], the “%Inh” value in the assay with PKMYT1, in the assay with PKN1, with PKN2, with PLK1, in the assay on PLK2 and in the assay on PLK3 was 0% each time. The “%Inh” value with PLK4 stood at 0%; with PRKCD, 0%; with PRKCE, 12%; in the assay on PRKCH it was 5%; with PRKCI, 0%; in the assay on PRKCQ, 0%. The “%Inh” value in the assay with PRKD1 was 0%; in the assay with PRKD2, 0%; with PRKD3, 6%; in the assay on PRKG1 it was 0%; with PRKG2 it was 0%; in the assay with PRKR it was 0%. In addition, the figures for the “%Inh” value in the assay with PRKX and with PRP4 were 0% and 62%, respectively.
